FUS yeast rescue: FUS proteinopathy suppression in yeast. S. cerevisiae FUS-expressing, growth rescue, OD600, 24 h. Potency, µM (doses to about 76.6 µM), most hits filed as activators. 390,000 compounds, 0.24% hits. AID 1347120;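 also: plate controls were DMSO vehicle for no effect and reference control for full effect; nearly all actives have a fitted effect of over 55% in size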
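Steps: raffinose overnight preculture; dilution to OD 0.005 in 2% galactose minimal medium; compound addition (concentration series); 24hr at 30C, 99% humidity; absorbance read at 600 nm.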
aSyn yeast inh: rescues yeast growth from alpha-synuclein toxicity. Yeast expressing alpha-synuclein, growth rescue, BacTiter-Glo, 24 h. Potency, µM (series often up to 46.1 µM), for the others: at the top dose growth rescue (activation), most hits filed as activators. 370,000 compounds, 0.14% hits. AID 652106; also: % of control where 0% means no effect; nearly all actives have a fitted effect of over 65% in size
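Galactose-induced alpha-syn yeast (OD600=0.02, raffinose-pregrown) + pinned cpd, 24 hr, 30 deg C; growth by BacTiter-Glo luminescence. Growth restoration scores as activation.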
Abeta yeast res: restores growth of yeast expressing A-beta42 peptide. yeast expressing A-beta42, growth rescue, OD600, 48 h; response scale: 0% DMSO, 100% iron-clioquinol control. Potency, µM (series often up to 46.1 µM), usual class: activators. 410,000 compounds, 0.063% hits; also: nearly all actives have a fitted effect of over 55% in size
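Yeast A-beta toxicity model in growth medium with pinned compounds, 48 h at 30 C; growth read as absorbance at 600 nm. Normalized to FeCl3/clioquinol equimolar mix (positive) and DMSO (negative).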
MmCpn inh: blocks the Methanococcus maripaludis chaperonin Mm-Cpn | 330,000 compounds, 0.031% hits | Potency, µM (doses to about 76.9 µM), for inactives: top-dose activity, negative = inhibition, actives largely listed as inhibitors | AID 504842 | purified Mm-Cpn ATPase, ADP Transcreener TR-FRET; also: % is scaled to controls: 0 for no effect and ±100 for the full control effect; nearly all actives have a fitted effect of over 80% in size
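Eu-cryptate anti-ADP/ADP-d2 competition gives a ratio inversely related to ADP. Enzyme at 25 nM was pre-exposed to compound for 10 min, then given 10 uM ATP for 30 min, 37°C throughout.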
ClpP mod: qHTS Assay for Activators of ClpP; ATP-dependent Clp protease proteolytic subunit (Bacillus subtilis (strain 168)), P80244; purified B. subtilis ClpP, FRET peptide cleavage, 20 min; Potency, µM (highest dose often 57.5 µM), for inactives: at the highest dose activity change, negative = active; 340,000 compounds, 1.9% hits; AID 651965, 2013; active = well fitted falling curve with a large enough effect; inconclusive = small, poorly fitted or top-dose-only effect; inactive = no such curve, though single readings can be large or run the other way; also: the source files actives as falling curves though it sought activators and does not explain the sign; nearly all actives have a fitted effect of over 65% in size
Target sequence (P80244 whole entry, looked up): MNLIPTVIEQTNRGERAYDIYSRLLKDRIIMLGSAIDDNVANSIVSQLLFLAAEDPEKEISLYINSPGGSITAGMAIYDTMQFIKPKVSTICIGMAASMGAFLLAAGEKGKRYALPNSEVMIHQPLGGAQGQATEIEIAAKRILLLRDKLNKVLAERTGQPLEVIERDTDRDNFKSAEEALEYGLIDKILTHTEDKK
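ClpP 10 microg/mL final, pH 8 Tris/KCl buffer with BSA, glycerol, Tween-20; compound pinned in; FRET-FV substrate; RT 20 min; Ex320/Em430; ΔFRET vs ADEP 5.8 microM, DMSO, no enzyme.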
TDP-43 yeast inh: rescues yeast growth from TDP-43 toxicity. TDP-43 expressing yeast growth rescue, BacTiter-Glo, 24 h. Potency, µM (doses to about 46.1 µM), inactives show at the top dose growth rescue (activation), actives largely listed as activators. 410,000 compounds, 1.8% hits; also: % of control where 0% means no effect; nearly all actives have a fitted effect of over 50% in size
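Galactose-induced TDP-43 yeast, OD600=0.02, compound pinned; 24 hr, 30 deg C; BacTiter-Glo luminescence for growth. Inhibitors of TDP-43 toxicity read as activators.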
The depositor's hits bear a star; i = inactive; ? = inconclusive; / = no result shown; ! = repeats disagree; [ ] = dose if it differs, or a comment. Rows were chosen to be rich in hits. Some 3.6% of all compounds tested hit in one or more screens of this group. Unless noted, calls follow the shape of the dose curve; as a rule, active = well fitted curve in the direction sought with a large enough effect; inconclusive = small, poorly fitted or top-dose-only effect, or another doubt; inactive = no such curve, though single readings can be large; an effect the other way counts as inactive or inconclusive. Potency is read from the fitted curve at half-maximal effect.

SMILES	FUS yeast rescue	aSyn yeast inh	Abeta yeast res	MmCpn inh	ClpP mod	TDP-43 yeast inh
CCOC(=O)c1csc(NC(=O)C2CCCN(S(=O)(=O)c3cc(OC)ccc3OC)C2)n1 (stereo not given)	i	/	/	/	/	/
Cc1ccc(/C=N/Nc2nc3ccccc3s2)o1	i	-0.2%	?	-1.8%	-3.0%	11.2µM*
O=C(CCNS(=O)(=O)c1ccc2c(c1)CCN2C(=O)C1CC1)Nc1ccc(F)cc1F	i	0.4%	i	/	0.3%	14.2%
CC(=O)COc1cc(C)cc2oc(=O)c(C)c(C)c12	i	-1.2%	i	0.6%	?	-13.4%
CCOc1ccccc1-c1n[nH]c(=S)o1	i	-1.6%	i	?	?	4.8%
Cc1ccc(C(=O)NCC(c2ccc3c(c2)OCO3)N2CCOCC2)cc1C (stereo not given)	i	/	i	/	-0.7%	15.0%
O=C(NN=C1C2CC3CC(C2)CC1C3)c1ccncc1	i	?	i	0.4%	-1.0%	13.0%
Cc1ccc(-c2nnc(Nc3ccc(Br)cc3)c3ccccc23)cc1S(=O)(=O)N1CCN(C)CC1	i	/	i	/	-5.3%	5.5%
Cn1c(=O)[nH]c(=O)c2c1nc(Br)n2CCC(=O)c1ccccc1	i	-6.1%	i	-5.1%	28.2µM*	10.8%
Clc1ncnc2scc(C3COc4ccccc4O3)c12 (stereo not given)	i	4.7%	i	-0.2%	-1.9%	17.8µM*
CCOC(=O)C(=Cc1ccc(N(C)C)cc1)C(=O)c1ccccc1	i	-14.4%	i	/	0.1%	0.0%
O=S(=O)(NCCc1csc(-c2cccc(F)c2)n1)c1cc(F)ccc1F	i	/	?	/	?	2.51µM*
Cc1cccc(NC(=O)CN(CC2CCCO2)C(=O)c2ccc(S(C)(=O)=O)cc2)c1C (stereo not given)	i	-6.9%	i	-0.7%	25.1µM*	15.3%
C=C1NN(CC2CC2)C(=O)N1c1ccc(OCc2ccccc2)cc1	/	0.9%	/	/	-0.8%	/
CCC(=O)Nc1ccc(Cl)c(NC(=S)NC(=O)c2ccco2)c1	i	-2.0%	i	0.7%	-0.8%	11.2µM*
CCN(CC)S(=O)(=O)c1ccc(C)c(NC(=O)COc2ccc3c(C)cc(=O)oc3c2)c1	i	-8.7%	i	2.8%	25.1µM*	5.8%
Cc1cc(C)c(C#N)c(N2CCSCC2)n1	i	-0.3%	i	3.3%	35.5µM*	7.1%
O=C1CN(C(=O)c2ccc(S(=O)(=O)N3CCCC3)cc2)C(c2ccccc2)c2cc(Cl)ccc2N1 (stereo not given)	?	/	i	/	0.1%	11.9%
CCOC(=O)c1ccc(Nc2nc(N)c3cc(OC)c(OC)cc3n2)cc1	i	0.4%	i	0.7%	31.6µM*!	6.1%
COc1ccc(Nc2nc(N)nc(CSc3nc4cc(OC)ccc4s3)n2)cc1	?	/	i	/	-8.7%	20µM*
CCOC(=O)Cc1csc(NC(=O)c2ccc3ncsc3c2)n1	i	-14.7%	i	1.3%	-2.7%	14.1µM*
Cc1ccc(NC(=S)NNC(=O)c2ccco2)cc1	i	-4.9%	i	-5.6%	-0.3%	-10.9%
C=CCNc1nc(N2CCCC2)nc2ccccc12	i	19.8%	i	-19.0%	31.6µM*	-14.0%
Cn1ncc2c(Nc3ccc(Cl)c(Cl)c3)ncnc21	i	-14.9%	i	1.7%	-9.7%	7.08µM*
CC(C)C(C(=O)Nc1ccccc1)N1C(=O)c2ccccc2C1=O (stereo not given)	i	7.9%	i	1.9%	0.9%	15.8µM*
SMILES	FUS yeast rescue	aSyn yeast inh	Abeta yeast res	MmCpn inh	ClpP mod	TDP-43 yeast inh
Cc1cc(C)c(C#N)c(N2CCCC(C(N)=O)C2)n1 (stereo not given)	i	7.4%	i	0.1%	3.55µM*	8.2%
Cc1ccc(C)c(S(=O)(=O)c2nnn3c2nc(NC(C)C)c2sccc23)c1	i	/	i	/	?	9.8%
COCc1cc(C)nc(NCCc2ccccc2)c1C#N	i	-0.5%	i	/	3.55µM*	25.3%
COc1cc(/C=C/C(=O)Nc2nnc(C(C)(C)C)s2)cc(OC)c1OC	/	0.6%	i	0.4%	31.6µM*	17.7%
CCOc1ccc(S(=O)(=O)N2CC(=O)Nc3ccccc32)cc1	i	10.5%	i	-1.1%	31.6µM*	7.1%
O=C(c1ccc(CS(=O)(=O)c2c(Cl)cccc2Cl)o1)N1CCN(c2ccccc2)CC1	28.2µM*	/	i	/	0.6%	29.3%
Cn1c(CS(=O)Cc2c(Cl)cccc2Cl)nnc1SCc1ccc(Cl)cc1 (stereo not given)	i	5.7%	i	0.4%	-0.5%	12.7%
COc1cc2sc(-c3ccccc3OC)c(-c3ccc(O)cc3)c2cc1OC	i	-0.7%	i	?	?	15.8µM*
O=C(c1cc2cc(F)ccc2[nH]1)N1CCN(c2cccc(Cl)c2)CC1	i	-2.0%	i	-0.6%	4.4%	4.9%
C(=C\c1ccnc2ccccc12)/c1cc2c3c(c1)CCCN3CCC2	/	3.6%	/	/	-0.4%	/
CCC(=O)Nc1c(C#N)c2nc3ccccc3nc2n1C1CCCCC1	i	3.5%	i	-3.3%	-18.9%	21.8%
CCC(=O)Nc1ccc2c(c1)C(=O)N(C1CCCCC1)C2=O	i	-41.7%	i	-5.7%	22.4µM*	1.6%
Cc1oc2ncnc(N3CCCCC3)c2c1C(=O)N1CCN(c2cccc(C(F)(F)F)c2)CC1	?	/	i	/	-0.3%	22.4µM*
Cc1nn(-c2ccccc2)c2[nH]c(=O)cc(C(F)F)c12	i	1.9%[1.84 µM]	i	0.7%	-5.7%	?
Cc1ccnc(Nc2nc(-c3ccc(O)cc3)cs2)c1	i	-15.6%	i	-2.2%	-1.4%	12.6µM*
COc1ccc(C(CNC(=O)CSc2ccc(Br)cc2)N2CCOCC2)cc1 (stereo not given)	i	-5.4%	i	-2.2%	/	-18.4%
